DRD3 agonist: agonists of human D3 dopamine receptor; D3R DiscoveRx beta-arrestin cells, luminescence, 90 min; max activation, %; actives 0.58% (n = 410,000); in the data active = max activation above about 30%
Target sequence (P35462 whole entry, looked up): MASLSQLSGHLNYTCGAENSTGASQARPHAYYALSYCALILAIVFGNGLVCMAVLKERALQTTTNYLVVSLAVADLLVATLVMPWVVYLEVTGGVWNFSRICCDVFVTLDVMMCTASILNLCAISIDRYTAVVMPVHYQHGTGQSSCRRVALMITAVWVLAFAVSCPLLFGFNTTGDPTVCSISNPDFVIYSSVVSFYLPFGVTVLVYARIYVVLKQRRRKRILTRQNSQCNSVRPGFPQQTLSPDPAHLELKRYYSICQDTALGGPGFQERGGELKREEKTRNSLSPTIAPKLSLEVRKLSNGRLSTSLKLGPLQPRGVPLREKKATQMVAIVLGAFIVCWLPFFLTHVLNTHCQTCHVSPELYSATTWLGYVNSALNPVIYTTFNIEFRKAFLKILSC
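Agonist mode: compounds and dopamine controls were applied to plated cells for 90 min at 37 degrees C after an overnight attachment at 1500 cells/well. Luminescent read-out followed 30 - 60 minutes at room temperature with DiscoveRx detection reagent.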
ClpP mod: qHTS Assay for Activators of ClpP; actives 1.9% (n = 340,000); ATP-dependent Clp protease proteolytic subunit (Bacillus subtilis (strain 168)), P80244; purified B. subtilis ClpP, FRET peptide cleavage, 20 min; Potency, µM (series often up to 57.5 µM); active = well fitted falling curve with a large enough effect; inconclusive = small, poorly fitted or top-dose-only effect; inactive = no such curve, though single readings can be large or run the other way; also: the source files actives as falling curves though it sought activators and does not explain the sign; nearly all actives have a fitted effect of over 65% in size
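Purified B. subtilis ClpP, 10 microg/mL final in Tris/HCl pH8 with KCl, BSA, glycerol and Tween-20, cleaved an Abz/nitrotyrosine-quenched decapeptide. Fluorescence (ex 320, em 430) was read at 0 and 20 min at room temperature. Delta was normalized to 5.8 microM ADEP and DMSO/no-enzyme controls.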
GLP-1R agonist: agonists of human GLP-1 receptor; Potency, µM (titrated, usually from 45.6 µM), most hits filed as activators; HEK293 GLP-1R CRE-luciferase, luminescence, 4-6 h; cells express a hypersensitive GLP-1R form; AID 624172; actives 0.007% (n = 380,000); P43220
DRD3 antagonist: antagonists of human D3 dopamine receptor; P35462; D3R cells, DiscoveRx beta-arrestin luminescence, antagonist mode; stronger effect = lower value; max response, negative = inhibition, %; actives 2.5% (n = 360,000); AID 652054; in the data active = max response below about -50%; inconclusive = no clear call, values can overlap the other calls
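Cells plated overnight at 1500 cells/well, then exposed to library compounds with dopamine controls for 90 minutes at 37 degrees C. DiscoveRx reagent added for 30–60 minutes at room temperature; luminescence read, quantitative HTS format.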
HEK293 tox: cytotoxicity counter-screen for GLP-1 receptor inverse agonists; HEK293 cAMP-luciferase reporter cells, luminescence, 24 h; actives 0.13% (n = 410,000); Potency, µM (top dose mostly 38.3 µM), actives largely listed as inhibitors;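 also: loss of luciferase light is scored as toxicity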
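Luminescence readout: signal drop marks cytotoxicity. Plated cells grew 12 h at 37 °C, 5% CO2, received 23 nL compound for 24 h, then got luciferase reagent, read after 12 min at RT.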
GLP-1R inv ag: GLP-1 receptor (human) inverse agonism. P43220. HEK293 GLP-1R CRE-luciferase, luminescence, 24 h; GLP-1R form is constitutively active. Potency, µM (titrated, usually from 38.3 µM), usual class: inhibitors. actives 1.6% (n = 410,000); also: nearly all actives have a fitted effect of over 55% in size
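Constitutively active GLP-1R drives a cAMP-responsive luciferase in stably transfected HEK293 cells; test compounds are added after overnight (12 h) attachment and left 24 hr, and signal loss in luminescence marks inhibition.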
Large screens that a line does not name were inactive. Hits are enriched below; roughly 5.7% of the tested compounds scored in any of these assays. Unless noted, calls follow the shape of the dose curve; as a rule, active = well fitted curve in the direction sought with a large enough effect; inconclusive = small, poorly fitted or top-dose-only effect, or another doubt; inactive = no such curve, though single readings can be large; an effect the other way counts as inactive or inconclusive.

O=C(NCCO)C(=O)Nc1c2c(nn1-c1ccc(F)cc1)CSC2	none (no result: GLP-1R agonist, DRD3 antagonist)
O=C(CCC(=O)Nc1ccc(F)cc1)N/N=C/c1cc([N+](=O)[O-])ccc1O	DRD3 antagonist -70, GLP-1R inv ag inconclusive (no result: ClpP mod)
CN(C)/C=N/c1nc2c(ncn2C2CC(O)C(CO)O2)c(=O)[nH]1 (centres undefined)	none (no result: DRD3 agonist, GLP-1R agonist, DRD3 antagonist, HEK293 tox, GLP-1R inv ag)
CCN1C(=O)[C@H]2[C@@H](c3ccc(-c4cccc(Cl)c4)c(OC)c3)N[C@@](Cc3ccccc3)(C(=O)OC)[C@H]2C1=O	GLP-1R inv ag inconclusive
Cc1ccc(NC(=O)C2CCN(c3nc(C)cc(C)n3)CC2)cc1	ClpP mod inconclusive
O=C(c1ccc(Cl)cc1)N1CCCCC1CCN1CCOCC1 (centres undefined)	none (no result: GLP-1R agonist, DRD3 antagonist)
Cc1nn(Cc2ccc(Cl)c(Cl)c2)c(C)c1NC(=O)c1cn(-c2ccccc2)nc1-c1ccccc1	GLP-1R inv ag 10µM
CCCCNC(=S)NCCN1CCCCC1	DRD3 antagonist -72
O=C(NC1CC2CCCC(C1)N2Cc1ccccc1)c1cccc(Cl)c1 (centres undefined)	DRD3 antagonist -76
CCOC(=O)CCCSc1nc(-c2ccc3c(c2)OCO3)cc(C(F)(F)F)c1C#N	ClpP mod 15.8µM
O=C(c1ccc(-c2ccccc2)cc1)N1CCN(c2ccccn2)CC1	GLP-1R inv ag inconclusive (no result: ClpP mod)
FC(F)(F)c1cnc(NNC(=S)Nc2cccnc2)c(Cl)c1	DRD3 antagonist -67, GLP-1R inv ag inconclusive
Cc1cc(C(=O)CN2C(=O)c3ccccc3S2(=O)=O)c(C)n1-c1ccccc1	GLP-1R inv ag 1.4µM
Cn1cc(CN2CCC(C(=O)Nc3ccc(Oc4ccccc4F)cc3)CC2)cn1	GLP-1R inv ag 11µM
Cc1ccc(NC(=O)Cc2ccc(Cl)cc2)nc1	none
CCSc1nnc(NC(=O)c2cc(C)nc3ccccc23)s1	none
Cc1ccc(OCC(=O)Nc2cccc(S(=O)(=O)NC3=NCCCCC3)c2)cc1C	ClpP mod 14µM
N#Cc1c(NCCN)nc(-c2ccco2)c2c1CCCC2	ClpP mod 8.91µM
CCOc1ccc(C2=NC(c3cccs3)=Nc3ccc(CC)cc3N2)cc1OCC	GLP-1R inv ag inconclusive (no result: GLP-1R agonist, DRD3 antagonist)
O=C1c2ccccc2NC(c2ccccc2)N1Cc1ccco1 (centres undefined)	ClpP mod 28µM, GLP-1R inv ag inconclusive
CCOc1ccc(OCC)c(NS(=O)(=O)c2ccc(-c3coc(C)n3)cc2)c1	GLP-1R inv ag inconclusive (no result: GLP-1R agonist, DRD3 antagonist)
CCCN(CCC)CCc1cccc2c1CC(=O)N2	DRD3 agonist 81.0 (no result: ClpP mod, DRD3 antagonist, HEK293 tox, GLP-1R inv ag)
Cc1cc(C)cc(C(=O)NC(CC(N)=O)c2ccc(N3CCC(Br)CC3)c([N+](=O)[O-])c2)c1 (centres undefined)	DRD3 agonist 32.0
COc1ccc(NC(=O)C(C2CC2)n2c(=O)c(-c3cc4ccccc4[nH]3)nc3ccccc32)cc1 (centres undefined)	GLP-1R inv ag inconclusive (no result: GLP-1R agonist)
O=C(NCCCCc1ccccc1)c1cccc(NC(=O)c2ccccc2)c1	GLP-1R inv ag 10µM
CCNC(=O)c1c(NC(=O)c2nc(S(=O)(=O)CC)ncc2Cl)sc2c1CCCC2	none (no result: GLP-1R agonist, DRD3 antagonist)
O=c1[nH]c2ccccc2c(=O)n1Cc1ccccc1	ClpP mod 35µM, DRD3 antagonist inconclusive
Cn1c(CN2CCCCC2)nc2cc(NS(=O)(=O)c3ccc(Cl)cc3)ccc21	DRD3 antagonist -64.8, GLP-1R inv ag inconclusive
CCCCCn1c(CN2CCN(c3cc(Cl)ccc3C)CC2)nc2c1c(=O)[nH]c(=O)n2C	DRD3 agonist 87
COC(=O)c1sccc1S(=O)(=O)N(CC(=O)Nc1cc(C)ccc1C)c1ccc(C)c(C)c1	GLP-1R inv ag 13µM (no result: GLP-1R agonist, DRD3 antagonist)
CCOC(=O)[C@]12CCC=C1N(Cc1ccc3c(c1)OCO3)C(=O)[C@H](CC(=O)NCC13CC4CC(CC(C4)C1)C3)C2	GLP-1R inv ag inconclusive
COc1ccc2c(c1)CCc1c(C(=O)Nc3c(C)nn(Cc4ccc(Cl)c(Cl)c4)c3C)noc1-2	none (no result: GLP-1R agonist, DRD3 antagonist)

From PubChem
